# Screens: PubChem, National Center for Advancing Translational Sciences (NCATS)
# Hits are enriched below; roughly 7.3% of the tested compounds scored in any of these assays.
# Rab9 prom act = qHTS Assay for Rab9 Promoter Activators. Huh7 Rab9 promoter-luciferase reporter, luminescence, 24 h. Potency, µM (series often up to 9.22 µM), for the others: at the highest dose activation, negative = inhibition, usual class: activators. hit rate 2.8% among 320,000. AID 485297, 2010; note: % of control where 0% means no effect; nearly all actives have a fitted effect of over 60% in size
#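 Steps: seed 1500 Huh7 Rab9-luc cells per well, rest 2 h at 37 °C; add compound in DMSO; incubate 24 h; add luciferase reagent, 10 min ambient; read luminescence.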
# SMN2 splice up = qHTS Assay for Enhancers of SMN2 Splice Variant Expression. HEK293 SMN2-luciferase splicing reporter, luminescence, 30-36 h. Potency, µM (titrated, usually from 46.1 µM), without a hit: at the top dose activity change, positive = activation, actives largely listed as activators. hit rate 2.8% among 210,000; note: % of control where 0% means no effect; nearly all actives have a fitted effect of over 55% in size
#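 HEK293 cells carry an SMN2 minigene-luciferase reporter in which exon 7 inclusion puts luciferase in frame. Cells were seeded at 2000 cells/well, attached for 10-12 hours, then exposed to compounds for 30-36 hours at 37C before ONE-Glo luminescence.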
# KinaseGlo FLuc = Counterscreen for Luciferase (Kinase-Glo TM) Inhibition. Potency, µM (doses to about 38.3 µM), inactives show top-dose activity change, negative = inhibition, hits mostly inhibitors. hit rate 0.28% among 200,000. Kinase-Glo luciferase, ATP luminescence, 8 min; note: % is set by controls: 0 for no effect and ±100 for the full control effect; nearly all actives have a fitted effect of over 60% in size
#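 Kinase-Glo luciferase light output from ATP and luciferin was measured with 10 uM ATP, within the enzyme's linear range. Buffer: 50 mM imidazole pH 7.2, 50 mM KCl, 7 mM MgCl2, 0.01% Tween 20, 0.05% BSA; luminescence read after 8 min at ambient temperature.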
# NPC1 prom act = qHTS Assay for NPC1 Promoter Activators | Huh7 NPC1 promoter luciferase reporter, 24 h | Potency, µM (top dose mostly 9.22 µM), inactives show top-dose activation, most hits filed as activators | hit rate 2.4% among 320,000 | AID 485313, 2010; note: % of control where 0% means no effect; nearly all actives have a fitted effect of over 60% in size
#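 In 1536-well qHTS, Huh7 cells harboring an NPC1 promoter–luciferase construct received compound for 24 h; activation was quantified by luminescence following luciferase reagent addition.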
# FLuc modulator = qHTS profiling assay for firefly luciferase inhibitor/activator using purifed enzyme and Km concentrations of substrates (counterscreen for miR-21 project) | Luciferin 4-monooxygenase (Photinus pyralis), P08659 | purified FLuc, Km substrates, luminescence inhibition | Potency, µM (doses to about 57.5 µM), inactives show top-dose activity change, negative = inhibition, actives largely listed as inhibitors | hit rate 6.9% among 360,000 | AID 588342, 2011;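 note: plate controls were vehicle for no effect and reference inhibitor for full effect; nearly all actives have a fitted effect of over 55% in size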
# Target sequence (P08659 whole entry, looked up): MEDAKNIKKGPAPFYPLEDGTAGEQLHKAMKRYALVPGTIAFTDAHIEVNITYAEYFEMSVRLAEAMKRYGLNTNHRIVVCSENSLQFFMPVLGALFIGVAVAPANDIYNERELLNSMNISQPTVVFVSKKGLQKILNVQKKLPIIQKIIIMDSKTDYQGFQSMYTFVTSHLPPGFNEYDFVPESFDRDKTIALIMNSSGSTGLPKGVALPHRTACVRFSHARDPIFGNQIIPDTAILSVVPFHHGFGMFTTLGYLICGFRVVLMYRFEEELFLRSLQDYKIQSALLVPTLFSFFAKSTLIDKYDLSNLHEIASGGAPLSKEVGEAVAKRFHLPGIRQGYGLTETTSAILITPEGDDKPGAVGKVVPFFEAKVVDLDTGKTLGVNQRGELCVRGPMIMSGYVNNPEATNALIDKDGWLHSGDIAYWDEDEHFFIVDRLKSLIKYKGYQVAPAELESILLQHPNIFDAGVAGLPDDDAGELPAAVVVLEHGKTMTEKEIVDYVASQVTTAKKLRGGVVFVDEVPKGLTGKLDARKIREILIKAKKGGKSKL
#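 Purified P. pyralis luciferase, 10 nM final, with Km-level 10 uM D-luciferin and 10 uM ATP in 50 mM Tris acetate pH 7.5, 10 mM Mg acetate, 0.01% Tween-20, 0.05% BSA; 6-point qHTS titration about 60 µM downward; luminescence read.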
# Starred values were filed as active, the others as inactive; ? = inconclusive; . = no result given; [ ] = remark or other dose. Calls come from the whole dose curve; as a rule, active = well fitted curve in the direction sought with a large enough effect; inconclusive = small, poorly fitted or top-dose-only effect, or another doubt; inactive = no such curve, though single readings can be large; an effect the other way counts as inactive or inconclusive. Potency is the fitted concentration of half-maximal effect.
SMILES,Rab9 prom act,SMN2 splice up,KinaseGlo FLuc,NPC1 prom act,FLuc modulator
COc1cc(N=c2c([N+](=O)[O-])nn(-c3ccc4c(c3)OCCO4)n2O)cc(OC)c1,?,12.6µM*,-0.4%,28.6%,?
CCOc1cc(/C=N/N=C/c2ccc(O)c(OCC)c2)ccc1O,0.7%,.,.,1.6%,2.6%
COc1ccc(C)cc1S(=O)(=O)Nc1cccc(-c2ccc(N3CCC(C)CC3)nn2)c1,.,.,.,.,2.39µM*
CCOc1cc(C(=O)O/N=C(\N)c2ccccn2)cc(OCC)c1OCC,3.6%,.,.,6.2%,?
COc1ccc(C(=O)Nc2nc(C)c(C(=O)N(C)C)s2)cc1OC,22.4%,?,-14.6%,17.3%,13.5µM*
Clc1ccccc1CN1CCN(/N=C/C=C\c2ccco2)CC1,?,20.4%,-1.0%,12.7%,16.9µM*
COc1cccc(NC(=O)c2cccc(OC)c2OC)c1,?,15.8µM*,-7.2%,?,21.3µM*
O=C(/C=C/c1ccc(Cl)cc1)OCC(=O)c1ccc[nH]1,-1.5%,.,.,0.6%,-1.2%
CSc1ccccc1C(=O)Nc1nc2ccccc2c(=O)[nH]1,2.82µM*,.,.,24.4%,19µM*
COc1ccc(C)cc1Nc1nc(-c2c[nH]c3ccccc23)cs1,1.3%,-9.5%,-2.3%,0.1%,?
Cc1ccc(NC(=O)C(=O)N2CCCC2)cc1Cl,2.82µM*,10µM*,-1.0%,3.16µM*,2.13µM*
COc1ccc2[nH]c(C(=O)Nc3ncc(C)cc3Br)cc2c1,14.1%,.,.,-0.2%,19µM*
COc1ccc(S(=O)(=O)NCC(c2ccco2)S(=O)(=O)c2cccs2)cc1C (stereo unspecified),.,.,.,.,3.7%
CN(C)c1ccc(-c2nc(N(C)Cc3ccco3)c3ccccc3n2)cc1,.,10µM*,-6.7%,.,.
O=C(c1ccccc1)c1ccc(N2CCCC2)cc1,2.51µM*,25.1µM*,-4.8%,3.16µM*,6.75µM*
CCOc1ccc(CCNC(=O)c2[nH]c3cc(OC)ccc3c2Sc2ccccc2)cc1OCC,.,.,.,.,3.3%
CC(=O)Nc1ccc(C(=O)Nc2nc(-c3ccccn3)cs2)cc1,-14.2%,11.4%,-0.5%,-4.6%,?
Cc1nn(-c2ccccc2)c(C)c1C(=O)OCC(=O)Nc1cccc(S(N)(=O)=O)c1,-3.6%,.,.,0.2%,?
CO[C@@H]1/C=C\O[C@]2(C)Oc3c(C)c(O)c4c(O)c(cc(O)c4c3C2=O)NC(=O)/C(C)=C\C=C/[C@H](C)[C@@H](O)[C@H](C)[C@H](O)C(C)[C@H](OC(C)=O)[C@@H]1C (stereo partly specified),.,3.7%[9.22 µM],-0.3%[7.66 µM],.,.
Cc1ccc(/C=C/c2onc(C)c2S(=O)(=O)N2CCC(C(=O)NCc3ccc(Cl)cc3)CC2)cc1,.,.,.,.,2.2%
CC(C)(C)c1cc(NC(=O)CSc2nnc(N)s2)n(-c2ccccc2)n1,-0.6%,.,.,0.5%,4.5%
CCOc1ccccc1/C=C/C(=O)c1ccc(Cl)cc1,10.7%,-58.2%,5.1%,16.8%,?
Cc1ccc(Cc2cnc(NC(=O)c3ccco3)s2)cc1,0.631µM*,12.6µM*,-5.4%,0.631µM*,0.849µM*
CCOc1ccc(-c2nc(CSCC(=O)NCc3ccc(C)cc3)c(C)o2)cc1,.,.,.,.,-13.4%
Nc1ccc(C(=O)OCCCc2nc3cc4ccccc4cc3[nH]2)cc1,18.6%,.,.,1.3%,15.1µM*
SMILES,Rab9 prom act,SMN2 splice up,KinaseGlo FLuc,NPC1 prom act,FLuc modulator
Cc1ccc(C(=O)Nc2ccc(N3CCOCC3)cc2)cc1,3.98µM*,.,.,2.82µM*,12µM*
CCN(CC)CCNC(=O)c1ccc2c(=O)n3nc(Nc4cccc(Cl)c4C)sc3nc2c1,.,.,.,.,-2.0%
O=c1c2ccccc2nnn1CSc1nnc2ccccn12,3.16µM*,12.6µM*,-8.8%,3.55µM*,15.1µM*
Cc1ccc(-n2cc(-c3ccccc3)[nH]c2=O)cc1F,3.16µM*,25.1µM*,-6.7%,3.16µM*,?
Cc1cc(C)cc(NC(=O)c2sc3nc[nH]c(=O)c3c2C)c1,.,.,.,.,6.0%
COCc1cc(C)nc2c1C(=O)NC(c1ccc(Br)cc1)N2Cc1ccccc1 (stereo unspecified),.,1.0%,.,.,-3.2%
Cc1nc2ccc(C(=O)Nc3ccccc3Cl)cc2s1,1.12µM*,.,.,2.51µM*,16.9µM*
CCCCOc1cccc(-c2nnc(N)s2)c1,9.3%,?,1.7%,3.4%,?
O=S(=O)(Nc1ccc(-c2ccc(N3CCCCC3)nn2)cc1)c1ccc(OC(F)(F)F)cc1,.,.,.,.,21.3µM*
CCc1nnc(NC(=O)Nc2ccc(OC)cc2)s1,?,29.5%,-5.2%,?,16.9µM*
CCc1ccc(N2CC(c3nc4ccccc4n3Cc3ccccc3C)CC2=O)cc1 (stereo unspecified),.,.,.,.,-8.2%
O=C(Cc1ccccc1)NNC1=NS(=O)(=O)c2ccccc21,-10.3%,.,0.2%,0.7%,?
Cn1c2ccccc2c(=O)c2ccc(C#Cc3ccccn3)cc21,22.0%,.,.,16.4%,-17.4%
COc1ccc(OC)c(/C=C2\SC(=S)N(C(C(=O)O)c3ccccc3)C2=O)c1 (stereo unspecified),-0.2%,.,.,6.4%,-8.6%
Cc1ccc(CNC(=O)CCCCCn2c(=O)c3sccc3n(CC(=O)N3CCCCC3C)c2=O)cc1 (stereo unspecified),.,9.6%,.,.,-5.1%
COc1ccc(CC(=O)NC2CC(=O)N(c3cccc(F)c3)C2)cc1OC (stereo unspecified),.,.,.,.,-3.9%
Cc1c(CCC(=O)N[C@@H](CCCNC(N)=O)C(=O)O)c(=O)oc2cc3oc4c(c3cc12)CCCC4,9.2%,.,.,2.6%,15.1µM*
CCCc1ccc(C(=O)/C=C/N(C)C)cc1,1.41µM*,.,.,1.12µM*,5.36µM*
Cc1nc2ccccc2nc(C)c1=NOCc1cccc(F)c1,-1.2%,20µM*,1.2%,-1.9%,-10.9%
Cc1ccccc1CNC(=O)c1ccc(NC(=O)c2nsc3ccccc23)cc1,.,.,.,.,6.75µM*
COc1ccc(NC2=C(c3ccc(OC)cc3)C(=O)c3ccccc32)cc1,12.1%,-4.5%[1.84 µM],-4.2%,5.8%,-2.4%
CCn1c(C)cc(/C=C2/SC(=O)N(C(C)C(=O)OC)C2=O)c1C (stereo unspecified),3.98µM*,.,.,3.16µM*,6.01µM*
Cc1cc(NC(=O)c2cc(-c3ccc(Cl)c(Cl)c3)on2)n(-c2ccccc2)n1,.,6.5%,.,.,-4.9%
S=C(NCCc1ccccc1)Nc1ccc(Cl)cc1,22.9%,10µM*,0.2%,24.1%,16.9µM*
O=[N+]([O-])c1ccc(CSc2nc3ccccc3o2)cc1,0.891µM*,7.94µM*,-1.7%,0.631µM*,2.39µM*
COc1ccc(C(=O)Nc2nccs2)cc1,3.16µM*,.,.,2.24µM*,19µM*
CCc1ccc(-c2nn(CC(=O)NC3CCCCC3)c3c2cnc2ccc(F)cc23)cc1,.,.,.,.,-6.3%
